Several values for one entry are separate records, joined by “and”; a condition that tells them apart may be missing. Equal entries are not always repeated. The campaign covered roughly 34,000 compounds. About 290 (0.85%) showed an effect of 50% or more. What follows is part of a selection rich in strong results, with near analogues and random picks from the rest.
Tested on: Plasmodium falciparum
Assay: Plasmodium falciparum sporozoite viability assay
Type: functional, organism-based
Parameters: scale not given: in the data most compounds retested in dose-response had high values

| SMILES | Percent Effect [%] | Percent Effect (10 mM as filed; unlikely as a test dose) |
| --- | --- | --- |
| c1ccc(-c2noc(CN3CCc4cncnc4C3)n2)nc1 | – | 68.57% and 81.28% and 66.45% |
| O=C(CN1CCC(c2cc(=O)n3c(n2)CCCCC3)CC1)N1CCCC1 | -0.7803 | – |
| Cc1ccnc(NCCNC(=O)CCNC(=O)c2ccccc2F)c1 | – | 3.593% and 6.463% |
| Nc1ncc(-c2ccc(Cl)cc2)c(C2CCCNC2)n1 (stereo not drawn) | 17.56 | – |
| Cc1cc2nc(SCC(=O)N3CCCCC3)n(C)c(=O)c2[nH]1 | 16.8 | – |
| Cc1cccc(NC(=O)c2[nH]nc(C(C)C)c2Br)n1 | – | 102.6% and 98.53% and 104.2% |
| CC(Cn1cccn1)NC(=O)NCCc1cccs1 (stereo not drawn) | -5.389 | – |
| Cc1cnn(CC2CN(Cc3nc4ccccc4o3)CCO2)c1 (stereo not drawn) | -0.5102 | – |
| Cc1n[nH]c(C2CN(C(=O)c3cc4c(s3)CCC4)CCO2)n1 (stereo not drawn) | – | -3.516% and -12.52% and -10.81% |
| O=C(CCn1cccn1)NS(=O)(=O)N1CCCc2ccccc21 | – | 88.08% and 94.17% and 83.19% |
| Cc1nnc2n1CCN(C(=O)c1cc(C)n(-c3cccnc3)c1C)C2 | – | -3.499% and -16.38% and -11.58% |
| CCC1CCCCN1C(=O)c1ccnc(N(C)C)c1 (stereo not drawn) | 0.6463 | – |
| COc1cccc(C(=O)Nc2ccc(OC3CCN(C)CC3)cc2)c1 | – | 24.26% and 49.56% and 59.7% |
| Cc1c[nH]nc1C1CN(Cc2cnn(-c3ccccc3C(=O)O)c2)C1 | -1.554 | – |
| CCN1CCN(C(C)CNC(=O)Nc2nnc(C)s2)CC1 (stereo not drawn) | -9.257 | – |
| O=C(COCc1ccccc1Cl)N1CCN(c2ncccn2)CC1 | 3.259 | – |
| CC(C)N1c2sc(-c3ccsc3)nc2CC1C(=O)NC1CC1 (stereo not drawn) | – | 76.28% and 81.46% |
| CC(=O)N1N=C(c2ccccc2)OC1C(=O)NCCc1ccc(O)cc1 (stereo not drawn) | 3.916 | – |
| CC(O)CN1CCN(C(=O)CCOc2ccccc2F)CC1 (stereo not drawn) | – | 8.088% and -8.879% and -8.774% |
| N#Cc1c(N)nc2c(c1C1CCOC1)CCc1cc(O)ccc1-2 (stereo not drawn) | 4.476 | – |

| SMILES | Percent Effect [%] | Percent Effect (10 mM as filed; unlikely as a test dose) |
| --- | --- | --- |
| CN1CCOC(C(=O)Nc2ccc3c(c2)nc(C2CC2)n3C)C1 (stereo not drawn) | – | -13.44% and -13.85% |
| Cc1ccccc1-c1noc(CN2CC(n3cccn3)C2)n1 | -26.31 | – |
| OCC1CCCN1c1cc(N2CCc3ccccc3C2)ncn1 (stereo not drawn) | 3.468 | – |
| Cn1cc(C(=O)N2CCN(Cc3ccccn3)CC2)ccc1=O | -3.259 | – |
| O=C(CCn1ccnc1)N1CCC(c2nnc(-c3ccccn3)o2)CC1 | 18.74 | – |
| CCN1CC2(CCOCC2)c2cc(NS(=O)(=O)CC)ccc21.O=C(O)C(F)(F)F | 11.65 | – |
| CNC(=O)[C@@H]1CCO[C@@H]2CCN(CCc3ccccc3)C[C@H]21.O=C(O)C(F)(F)F | 14.59 | – |
| CC(=O)N1CCOC(c2cc(N3CC(O)C3)nc(C)n2)C1 (stereo not drawn) | -19.49 | – |
| O=C(c1[nH]nc(C2CC2)c1Cl)N1CCN(C2CC2)CC1 | – | -13.62% and -21.71% |
| COC(=O)c1sc(NCc2ccc(N3CCC(O)CC3)c(F)c2)nc1Cl | – | -24.87% and -16.11% and -1.959% |
| c1ccc(-c2nc(CN3CCOC(Cn4cncn4)C3)cs2)cc1 (stereo not drawn) | – | 57.17% and 32.5% and 36.71% |
| CN(CC(=O)NCC(F)(F)F)Cc1nc2c(s1)CCCC2 | – | 29.9% and 31.57% |
| CCOC(=O)CSc1ccc(-c2nc(C)no2)cn1 | – | -0.4631% and 0.4035% |
| CSc1cc2c(cc1NC(=O)NCc1ccncc1)OCCO2 | – | -14.95% and -16.58% |
| CC(C)c1n[nH]c(C(=O)NC(C)c2ccncc2)c1Br (stereo not drawn) | – | 40.84% and 49.25% and 43.96% |
| Cc1c[nH]nc1C1CCN(C(=O)C2CCOCC2)C1 (stereo not drawn) | -9.491 | – |
| COc1ccc(NC(=O)c2cnc(C3CCN(C)CC3)nc2C)cc1 | -1.219 | – |
| Cc1cccc(CN2CCCn3c(nnc3CN3CCCC3=O)C2)n1.O=C(O)C(F)(F)F | -1.313 | – |
| Cc1cccc2sc(NC(=O)CN3CCC(C)CC3)nc12 | – | 5.902% and -3.165% |
| Cc1nc(C)n(C2CCCN(C(=O)c3csc(CC(C)C)n3)C2)n1 (stereo not drawn) | 0.06439 | – |

| SMILES | Percent Effect [%] | Percent Effect (10 mM as filed; unlikely as a test dose) |
| --- | --- | --- |
| CN(C)CC1CSCCCN1C(=O)c1ccc(-c2ccccc2)cc1 (stereo not drawn) | 11.37 | – |
| CCn1cc(CNc2ccc(N(C)CCOC)cn2)cn1 | – | 4.885% and 7.278% |
| O=C(CN1CCCC1c1noc(C2CC2)n1)NCCc1ccsc1 (stereo not drawn) | 13.6 | – |
| O=C(Nc1ccc(Cl)cn1)c1nn(C2CCS(=O)(=O)C2)c2c1CCCC2 (stereo not drawn) | – | 72.26% and 68.39% |
| CN(C)CCO[C@H]1CN(Cc2ccco2)[C@@H]2COC[C@H]12.O=C(O)C(F)(F)F.O=C(O)C(F)(F)F | 12.07 | – |
| Cc1cccc(-n2c(C)cc(C(=O)N3CCn4c(C)nnc4C3)c2C)c1 | – | 50.81% and 47.19% and 51.44% |
| Cc1ccccc1CCNC(=O)CN1CCCC(Cn2cncn2)C1 (stereo not drawn) | 7.953 | – |
| Cc1cc(C)n(C2CN(CCC(=O)NC3CCCCC3)C2)n1 | -0.4038 | – |
| COc1ccc2cc(C3CN(C(=O)N(C)C)CCO3)ccc2c1 (stereo not drawn) | – | 102.8% and 105.3% and 102% |
| CC(NC(=O)NCCn1ccnc1)c1ccc2c(c1)OCCO2 (stereo not drawn) | -2.596 | – |
| CCNC(=O)NCCc1csc(N2CCCC2)n1 | -15.2 | – |
| CN(C)C(=O)NC1COC2(CCN(Cc3ccccc3)CC2)C1.O=C(O)C(F)(F)F (stereo not drawn) | – | -6.642% and -9.604% and -2.422% |
| CC(C)C(=O)N1CCN(Cc2csc(-c3ncccn3)n2)CC1 | – | 77.28% and 53.85% and 54.68% |
| CN(CCc1ccccn1)C(=O)c1cnn(-c2ccccc2F)c1N | -5.321 | – |
| Cc1cccc(-c2noc(CN3CCc4c(ncn4C4CC4)C3)n2)c1 | – | 39.81% and 43.38% |
| CC(=O)Nc1nc(C(=O)N2CCC(Nc3cccnn3)CC2)cs1 | -14.59 | – |
| CCCc1cc(CNC2CCN(c3nc4ccccc4s3)CC2)on1 | – | 84.7% and 90.12% |
| CN1CC(=O)N(c2cccc(F)c2)CC12CCN(CC1CC1)C2.O=C(O)C(F)(F)F.O=C(O)C(F)(F)F (stereo not drawn) | -25.37 | – |
